Here are results for 16 compounds from PubChem BioAssay.

Each structure is given as a SMILES string. Calls of active or inactive are those of the source.

Assay [1] can be described thus: binders of probe aFSTL3 on microarray, primary screen, stem cell growth factor project, biochemical, small-molecule microarray, fluorescence 635/667 (AID 1064).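 Also: measures binding of the biotinylated anti-FSTL3 antibody to printed compounds.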 Particulars: higher = more signal; small-molecule microarray, probe aFSTL3, fluorescence unless noted.
Assay [2] in a line: binders from COS7 lysate, DM2A8 probe, primary screen, torsin A project, cell lysate, small-molecule microarray, fluorescence 635/667 (AID 1065). Particulars: higher = more signal; small-molecule microarray, COS7 cell lysate, probe DM2A8, fluorescence, COS7 lysate expressing mutant human TOR1A unless noted.
Assay [3] is described as follows: binders of probe aFGF2 on microarray, primary screen, stem cell growth factor project, biochemical, small-molecule microarray, fluorescence 635/667 (AID 1067).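 Also: measures binding of biotinylated aFGF2 protein to printed compounds on slides; z-score merges feature fluorescence and signal-to-noise across triplicate slides.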 The conditions noted are these: higher = more signal; small-molecule microarray, probe aFGF2, fluorescence unless noted.
Assay [4] is described as follows: binders of probe aFGF10 on microarray, primary screen, stem cell growth factor project, biochemical, small-molecule microarray, fluorescence 635/667 (AID 1071).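 Also: score merges 667 nm spot intensity and signal to noise from triplicate slides.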 The conditions noted are these: higher = more signal; small-molecule microarray, probe aFGF10, fluorescence unless noted.
The target in assay [5] is Neurogenic locus notch homolog protein 2 (Homo sapiens) (UniProt Q04721). Briefly: Notch2 binders on small-molecule microarrays, primary screen, biochemical, small-molecule microarray, 635 nm fluorescence, stem cell growth factors (AID 1073). The conditions noted are these: Notch2 binding, higher = more signal.
Neurogenic locus notch homolog protein 2 (Homo sapiens), sequence (Q04721 whole entry, looked up, canonical isoform): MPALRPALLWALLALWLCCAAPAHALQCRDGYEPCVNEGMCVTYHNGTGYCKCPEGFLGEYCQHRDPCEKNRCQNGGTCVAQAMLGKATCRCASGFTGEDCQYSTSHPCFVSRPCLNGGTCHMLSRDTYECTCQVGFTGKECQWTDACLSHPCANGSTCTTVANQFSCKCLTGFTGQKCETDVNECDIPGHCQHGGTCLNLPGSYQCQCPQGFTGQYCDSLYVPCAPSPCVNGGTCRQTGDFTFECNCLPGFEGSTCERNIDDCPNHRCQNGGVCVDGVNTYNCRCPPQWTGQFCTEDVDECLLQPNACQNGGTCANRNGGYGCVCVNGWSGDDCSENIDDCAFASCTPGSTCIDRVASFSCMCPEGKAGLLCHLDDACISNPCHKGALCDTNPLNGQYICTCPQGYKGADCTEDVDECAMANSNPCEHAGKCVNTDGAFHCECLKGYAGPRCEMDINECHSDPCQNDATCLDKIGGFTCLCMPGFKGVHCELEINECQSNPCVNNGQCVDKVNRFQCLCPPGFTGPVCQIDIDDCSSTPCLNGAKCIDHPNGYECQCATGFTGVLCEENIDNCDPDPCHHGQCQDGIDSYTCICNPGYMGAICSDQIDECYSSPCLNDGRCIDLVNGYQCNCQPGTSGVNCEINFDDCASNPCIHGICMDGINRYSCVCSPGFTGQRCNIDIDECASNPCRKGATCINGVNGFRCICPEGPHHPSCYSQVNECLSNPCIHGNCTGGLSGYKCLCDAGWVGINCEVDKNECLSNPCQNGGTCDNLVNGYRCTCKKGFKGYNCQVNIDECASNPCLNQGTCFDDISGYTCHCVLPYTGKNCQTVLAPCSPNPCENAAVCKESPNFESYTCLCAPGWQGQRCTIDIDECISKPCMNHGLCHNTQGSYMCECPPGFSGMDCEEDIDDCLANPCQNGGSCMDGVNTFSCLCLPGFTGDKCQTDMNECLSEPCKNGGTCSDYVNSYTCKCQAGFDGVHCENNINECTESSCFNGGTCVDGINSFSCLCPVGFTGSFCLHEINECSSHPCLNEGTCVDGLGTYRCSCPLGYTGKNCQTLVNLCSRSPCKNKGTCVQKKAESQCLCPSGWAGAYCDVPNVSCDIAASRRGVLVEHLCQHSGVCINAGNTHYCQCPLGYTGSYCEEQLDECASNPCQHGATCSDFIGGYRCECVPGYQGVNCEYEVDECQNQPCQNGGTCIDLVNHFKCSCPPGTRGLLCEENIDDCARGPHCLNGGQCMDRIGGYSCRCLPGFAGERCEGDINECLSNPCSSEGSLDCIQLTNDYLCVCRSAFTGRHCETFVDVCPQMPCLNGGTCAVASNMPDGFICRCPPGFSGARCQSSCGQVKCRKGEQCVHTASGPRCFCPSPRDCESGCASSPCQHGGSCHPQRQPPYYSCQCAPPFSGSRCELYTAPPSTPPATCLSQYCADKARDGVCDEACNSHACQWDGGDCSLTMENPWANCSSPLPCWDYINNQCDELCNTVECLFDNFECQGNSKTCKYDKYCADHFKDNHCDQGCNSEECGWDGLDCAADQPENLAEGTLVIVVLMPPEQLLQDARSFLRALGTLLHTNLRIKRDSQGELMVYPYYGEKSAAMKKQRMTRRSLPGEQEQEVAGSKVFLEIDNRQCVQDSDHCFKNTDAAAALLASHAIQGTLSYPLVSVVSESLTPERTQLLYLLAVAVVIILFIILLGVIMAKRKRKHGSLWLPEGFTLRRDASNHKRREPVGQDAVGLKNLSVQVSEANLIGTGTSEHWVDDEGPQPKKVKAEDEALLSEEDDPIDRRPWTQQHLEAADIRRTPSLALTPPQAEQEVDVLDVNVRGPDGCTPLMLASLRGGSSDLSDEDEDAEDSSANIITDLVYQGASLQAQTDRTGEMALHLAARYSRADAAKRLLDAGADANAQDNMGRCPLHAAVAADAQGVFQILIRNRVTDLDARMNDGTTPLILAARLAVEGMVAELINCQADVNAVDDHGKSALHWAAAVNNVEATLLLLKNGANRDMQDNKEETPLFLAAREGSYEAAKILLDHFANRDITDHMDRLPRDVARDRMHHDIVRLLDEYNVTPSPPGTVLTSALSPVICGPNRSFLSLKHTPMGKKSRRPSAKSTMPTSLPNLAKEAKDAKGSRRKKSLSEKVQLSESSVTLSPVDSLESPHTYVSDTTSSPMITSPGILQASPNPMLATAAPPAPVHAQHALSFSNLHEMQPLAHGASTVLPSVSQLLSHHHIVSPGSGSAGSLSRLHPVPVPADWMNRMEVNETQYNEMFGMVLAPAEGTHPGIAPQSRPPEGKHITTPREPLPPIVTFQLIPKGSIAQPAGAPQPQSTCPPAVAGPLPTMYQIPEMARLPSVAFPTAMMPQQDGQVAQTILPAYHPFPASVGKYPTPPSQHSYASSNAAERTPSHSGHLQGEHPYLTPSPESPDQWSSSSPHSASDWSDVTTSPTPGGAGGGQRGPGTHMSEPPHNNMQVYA
Assay [6] concerns the target Pro-neuregulin-1, membrane-bound isoform (Homo sapiens) (UniProt Q02297). Put plainly: NRG1 binders on small-molecule microarrays, primary screen, psychiatric disease protein project, biochemical, small-molecule microarray, fluorescence 635/667 (AID 1075).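 Also: score combines 667 nm spot fluorescence with signal to noise.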 The conditions noted are these: NRG1 binding, 635 nm fluorescence, higher = more signal.
Assay [7] relates to Neuregulin-1 EGF-like domain. Briefly: binders of neuregulin-1 EGF-like domain, primary screen, biochemical, small-molecule microarray, 635 nm fluorescence (AID 1081).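 Also: binding of the protein to compounds printed on small-molecule microarray slides.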 The conditions noted are these: small-molecule microarray binding, higher = more signal.
Assay [8] is described as follows: FRG1 promoter luciferase signal modulators, primary screen, FRG1 inhibition for FSHD, cell-based, C2C12 myotubes, firefly/Renilla luciferase, luminescence (AID 1084). The conditions noted are these: higher = more signal, called active from +8 up or from −8 down unless noted.
A short description of assay [9]: binders of probe aFST on microarray, primary screen, stem cell growth factor project, biochemical, small-molecule microarray, fluorescence 635/667 (AID 1086).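 Also: score merges 667 nm fluorescence with signal-to-noise of each printed compound spot.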 Particulars: higher = more signal.
A short description of assay [10]: binders of probe aHhip on microarray, primary screen, stem cell growth factor project, biochemical, small-molecule microarray, fluorescence 635/667 (AID 1087).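 Also: score merges spot fluorescence at 667nm with spot signal to noise ratio.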 Particulars: higher = more signal.

Pro-neuregulin-1, membrane-bound isoform (Homo sapiens), sequence (Q02297 whole entry, looked up, the tested form may be a part, canonical isoform): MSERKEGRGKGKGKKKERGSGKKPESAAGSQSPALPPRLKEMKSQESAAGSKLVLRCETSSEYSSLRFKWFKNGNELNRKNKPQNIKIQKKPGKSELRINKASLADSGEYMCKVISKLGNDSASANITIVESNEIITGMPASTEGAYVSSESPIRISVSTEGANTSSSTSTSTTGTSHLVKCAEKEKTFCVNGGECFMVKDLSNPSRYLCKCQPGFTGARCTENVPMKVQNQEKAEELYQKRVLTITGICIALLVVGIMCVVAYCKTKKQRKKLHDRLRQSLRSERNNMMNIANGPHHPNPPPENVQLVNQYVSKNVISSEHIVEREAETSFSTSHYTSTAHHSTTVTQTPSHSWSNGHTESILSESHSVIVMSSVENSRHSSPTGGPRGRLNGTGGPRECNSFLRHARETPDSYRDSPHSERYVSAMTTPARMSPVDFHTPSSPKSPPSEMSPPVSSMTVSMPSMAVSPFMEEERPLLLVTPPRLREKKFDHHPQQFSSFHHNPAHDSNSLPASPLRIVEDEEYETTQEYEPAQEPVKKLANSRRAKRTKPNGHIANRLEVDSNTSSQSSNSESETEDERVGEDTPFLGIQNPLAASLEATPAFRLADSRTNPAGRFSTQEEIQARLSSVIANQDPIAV

As to `CCCc1cc2c(n1Cc1ccc(C)cc1)C(C)C1CN(C(=O)c3ccccc3)C(C)(C(=O)OC)C21` (stereo not given), the composite z-score in [1] was 1.37; in assay [2] it was 1.32; in assay [3] it was 0.459; in assay [4] it was 1.14; in assay [5], 1.43; in [6], 1.32. The composite z-score in assay [7] is 1.08; in [9] it was 1.95; in assay [10] it was 0.321. In assay [8], the z-score was -0.876 (inactive).

Take `C=C(CC1(C(C)NP(=O)(c2ccccc2)c2ccccc2)CC1)c1ccccc1` (stereo not given): the composite z-score is 0.21 in assay [1]; -0.954 in assay [2]; 0.208 in assay [3]; 0.851 in assay [4]; 1.01 in assay [5]; 1.16 in [6]. Further, the composite z-score amounted to 0.714 in assay [7], 0.881 in assay [9] and 0.113 in [10]. Also, in [8], the z-score was -3.03 (inactive).

On to `O=P(c1ccccc1)(c1ccccc1)N1CC2(CC2)CC(O)(c2ccccc2)C1` (stereo not given), for which the composite z-score was 0.234 in [1]; -0.86 in assay [2]; 0.0316 in assay [3]; 0.862 in [4]; 1.65 in [5]; 0.963 in [6]. Besides, the composite z-score in assay [7] was 1.33; in assay [9], 0.553; in [10], 0.21. The z-score in assay [8] was -2.28 (inactive).

With `COC(=O)[C@H]1C(=O)c2ccccc2O[C@@](C(=O)OC)(c2ccccc2)[C@@H]1c1ccccc1`, the composite z-score in assay [1] was -0.384; in [2], -0.262; in [3], -0.149; in [4] it was 0.179; in assay [5], 0.343; in assay [6], -0.454. For the same compound, the figures for the composite z-score in [7], in assay [9] and in [10] were -1.02, -0.204 and -0.134, respectively. Further, the z-score in [8] is -0.748 (inactive).

As to `COC(=O)[C@H]1[C@H](c2ccccc2)C(=O)[C@]2(O)c3ccccc3O[C@@]12c1ccccc1`, the composite z-score is -0.521 in assay [1]; 0.824 in [2]; -0.0894 in assay [3]; 0.273 in [4]; 0.472 in assay [5]; 0.113 in assay [6]. Further, the values for the composite z-score in assay [7], in assay [9] and in [10] were 0.348, -0.12 and -0.236, respectively. In addition, the z-score in assay [8] is -2.68 (inactive).

Turning to `CCOC(=O)[C@H]1CC=C2C(=O)Oc3ccc(Br)cc3[C@@H]21`, the composite z-score in assay [1] was 0.165; in [2], 0.384; in assay [3], -0.161; in [4] it was -0.332; in assay [5], -0.664; in assay [6] it was 0.994. The composite z-score in [7] was 0.727; in assay [9] it was -0.598; in assay [10] it was -0.134. Further, the z-score in assay [8] was -0.818 (inactive).

Take `C[C@@H]1OC=C2[C@@H](O)[C@H]3O[C@H]3C(=O)[C@]23[C@H]1[C@H]1C2=C([C@@H](O)[C@H]4O[C@H]4C2=O)[C@@H]3O[C@@H]1C`: the composite z-score in assay [1] is -0.532; in [2] it was 0.0437; in assay [3], -0.169; in assay [4], -0.0391; in assay [5], 0.121; in [6], -0.854. The composite z-score in [7] is -0.372; in [9], -0.192; in assay [10], 0.0274. Moreover, in assay [8], the z-score was -0.165 (inactive).

Regarding `CN1CCC(c2ccc(CO)cc2)=CC1C1CC1` (stereo not given), the composite z-score in assay [1] was -0.394; in assay [2], -0.0038; in assay [3], -0.158; in assay [4], -0.301; in [5] it was -0.616; in assay [6], -0.292. Also, the composite z-score was 0.839 in assay [7], -0.337 in [9] and -0.164 in assay [10]. In addition, the z-score in [8] was 0.666 (inactive).

For `c1ccc(-c2cc3c(nc2-c2ccccc2)CCNC3)cc1`, the composite z-score in assay [1] was 0.0329; in [2] it was -0.112; in assay [3], -0.0494; in assay [4] it was -0.296; in assay [5], -0.634; in assay [6] it was -0.0361. For the same compound, the composite z-score in assay [7] was -0.969; in assay [9] it was 0.0294; in assay [10], -0.374. Moreover, the z-score in assay [8] was -0.148 (inactive).

On to `CCCc1cc2c(n1CCO)C(C)C1CN(C(=O)c3ccccc3)C(C)(C(=O)OC)C21` (stereo not given), for which the composite z-score in [1] worked out at 1.44; in [2] it was 1.73; in assay [3], 0.374; in assay [4], 0.0514; in assay [5], 1.66; in assay [6] it was 1.21. Moreover, the composite z-score in [7] was 1.14; in [9] it was 1.44; in assay [10], 0.593. The z-score in [8] is 2.02 (inactive).

With `CCCC=C(CCC)[C@@H](NP(=O)(c1ccccc1)c1ccccc1)c1ccccc1`, the composite z-score in assay [1] is -0.335; in assay [2], 0.0595; in [3], 0.0354; in assay [4], 0.33; in assay [5], 1.25; in assay [6], -0.0154. Besides, the composite z-score came to 0.318 in assay [7], 0.714 in [9] and 0.408 in assay [10]. Besides, in assay [8], the z-score is -0.763 (inactive).

`CCc1cc2c(nc1CC)CCN(CCC(C)=NOC)C2`: the composite z-score in assay [1] was 0.515; in [2], 0.974; in [3], -0.0097; in assay [4] it was 0.324; in assay [5] it was 0.608; in assay [6] it was 0.0159. The values for the composite z-score in assay [7], in assay [9] and in assay [10] were 0.763, 0.497 and 0.113, respectively. Further, the z-score in assay [8] is 2.07 (inactive).

Consider `OCc1ccc(C2=CC(C3CC3)N(Cc3sc4ccccc4c3Cl)CC2)cc1` (stereo not given), for which the composite z-score in assay [1] was 0.0908; in assay [2], 1.02; in assay [3], -0.107; in [4] it was 0.261; in [5], 0.166; in assay [6], 0.503. Also, the composite z-score is 1.14 in assay [7], 0.19 in assay [9] and -0.0296 in assay [10]. In addition, in assay [8], the z-score was -1.71 (inactive).

Turning to `CCOC(=O)[C@H]1CC=C2C(=O)Oc3ccccc3[C@@H]21`, the composite z-score was 0.0468 in assay [1]; -0.775 in [2]; -0.083 in assay [3]; -0.491 in assay [4]; -0.316 in [5]; 0.833 in assay [6]. The composite z-score in assay [7] is -0.169; in [9], -0.203; in assay [10] it was -0.0645. Also, the z-score in assay [8] is 0.48 (inactive).

As for `COC(=O)[C@@]1(Cc2ccccc2)[C@H]2c3cc(C(=O)N(C)C)n(C)c3C[C@H]2CN1C(=O)c1ccccc1`, the composite z-score in assay [1] was 0.739; in assay [2] it was -0.389; in [3], 0.175; in assay [4], 0.536; in [5], 1.59; in assay [6], 2.02. Besides, the composite z-score in [7] is 1.14; in assay [9], 0.566; in [10], 0.189. For the same compound, in assay [8], the z-score was 1.51 (inactive).

`C[C@H]1O[C@H]2C3=C(C(=O)[C@@H]4O[C@@H]4[C@@H]3O)[C@@H]1[C@@H]1[C@@H](C)OC=C3[C@@H](O)[C@H]4O[C@H]4C(=O)[C@]312`: the composite z-score in [1] is -0.294; in [2], 0.0164; in [3] it was -0.102; in [4], -0.494; in assay [5] it was -0.468; in [6], -0.48. The composite z-score in assay [7] is -0.894; in [9], -0.293; in [10] it was -0.0994. For the same compound, the z-score in assay [8] was -2.19 (inactive).
